Assay results reported in PubChem BioAssay (EPA / NIEHS).
Results filed as inconclusive are left out. Calls of active or inactive are those of the source. The calls were made as follows: active = hit-call score of the fitted dose curve at least 0.9, where 1 is the maximum; inconclusive = response in the unintended direction; inactive = score below 0.9.

Assays:
[1] = target: Cellular tumor antigen p53 (Homo sapiens) (UniProt P04637); assay: TOX21_p53_BLA_p2_ratio: Tox21 HCT-116 p53 Agonism Beta-lactamase Assay, Ratio, Phase 2 (AID 2283592)
In short: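 Read-out is the blue/green (460/530 nm, 405 nm excitation) ratio after 2 h CCF4-AM loading, fitted as gain versus DMSO. Compounds, pinned at 217-fold dilution from DMSO stocks, stayed 16 h on HCT-116 beta-lactamase reporter cells seeded 5 h earlier.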

[2] = TOX21_p53_BLA_p3_viability: Viability Assessment in the Tox21 HCT-116 p53 Agonism Beta-lactamase Assay, Phase 3 (AID 2283593);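 also: cells exposed to compound for 16 h before reading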
In short: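 HCT-116 cells (4000/well) rested 5 h at 37C, then got DMSO compounds by pin tool (217-fold dilution) for 16 h at 37C, 5% CO2. After the bla read, CellTiter-Glo was added and luminescence read at 30 min, room temperature.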

[3] = TOX21_p53_BLA_p5_viability: Viability Assessment in the Tox21 HCT-116 p53 Agonism Beta-lactamase Assay, Phase 5 (AID 2283600)
In short: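 Viability came from CellTiter-Glo ATP luminescence, read after 30 min at room temperature. Before this, HCT-116 p53-bla cells (4000/well) had 16 hours of compound exposure at 37C, with DMSO stocks diluted 217-fold on transfer.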

[4] = target: Cellular tumor antigen p53 (Homo sapiens) (UniProt P04637); assay: TOX21_p53_BLA_p4_ratio: Tox21 HCT-116 p53 Agonism Beta-lactamase Assay, Ratio, Phase 4 (AID 2283601)
In short: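 HCT116 cells carrying an inducible beta-lactamase reporter were plated at 4000 cells/well, rested 5 h, then exposed to compounds in DMSO (217-fold dilution) for 16 h at 37C. CCF4-AM substrate was loaded 2 h at room temperature; 460/530 nm emission ratio scored gain-of-signal versus DMSO.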

[5] = target: Cellular tumor antigen p53 (Homo sapiens) (UniProt P04637); assay: TOX21_p53_BLA_p3_ratio: Tox21 HCT-116 p53 Agonism Beta-lactamase Assay, Ratio, Phase 3 (AID 2283596)
In short: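 Cells were seeded at 4000/well, rested 5 h at 37C, then dosed with DMSO compound solutions (217-fold dilution) for 16 h. CCF4-AM substrate was loaded for 2 h at room temperature, and the 460/530 nm emission ratio was fitted for gain of signal versus DMSO.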

[6] = TOX21_p53_BLA_p4_viability: Viability Assessment in the Tox21 HCT-116 p53 Agonism Beta-lactamase Assay, Phase 4 (AID 2283597);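 also: hits lower the luminescence signal meaning cytotoxicity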
In short: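 Cytotoxicity as reduced cellular ATP (CellTiter-Glo luminescence, 30 min room temperature), measured in the same wells following the CCF4 FRET p53 reading. Human HCT-116 cells received compounds in DMSO (217-fold dilution) for 16 h.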

[7] = target: Cellular tumor antigen p53 (Homo sapiens) (UniProt P04637); assay: TOX21_p53_BLA_p5_ratio: Tox21 HCT-116 p53 Agonism Beta-lactamase Assay, Ratio, Phase 5 (AID 2283599)
In short: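 HCT-116 cells carrying a p53-inducible beta-lactamase reporter were seeded at 4000 cells/well and dosed after 5 h with compound in DMSO (217-fold dilution). After 16 h at 37C, CCF4-AM substrate was added for 2 h, and the 460/530 nm emission ratio was scored as gain-of-signal versus DMSO.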

[8] = ACEA_ER_AUC_viability: ACEA Biosciences xCELLigence Real-Time Cell Analysis on Estrogen Receptor Agonism for Viability (AID 2283782);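 also: hit means loss of impedance signal meaning reduced cell growth or viability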
In short: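 Continuous-exposure impedance cell analysis uses T-47D cells in charcoal-stripped serum, eight 1:4 dilutions topping at 100 uM final, biological duplicate. Area under the growth curve at 80 h is fitted against DMSO baseline.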

Measured: AC50

Sequence of Cellular tumor antigen p53 (Homo sapiens) (P04637 whole entry, looked up): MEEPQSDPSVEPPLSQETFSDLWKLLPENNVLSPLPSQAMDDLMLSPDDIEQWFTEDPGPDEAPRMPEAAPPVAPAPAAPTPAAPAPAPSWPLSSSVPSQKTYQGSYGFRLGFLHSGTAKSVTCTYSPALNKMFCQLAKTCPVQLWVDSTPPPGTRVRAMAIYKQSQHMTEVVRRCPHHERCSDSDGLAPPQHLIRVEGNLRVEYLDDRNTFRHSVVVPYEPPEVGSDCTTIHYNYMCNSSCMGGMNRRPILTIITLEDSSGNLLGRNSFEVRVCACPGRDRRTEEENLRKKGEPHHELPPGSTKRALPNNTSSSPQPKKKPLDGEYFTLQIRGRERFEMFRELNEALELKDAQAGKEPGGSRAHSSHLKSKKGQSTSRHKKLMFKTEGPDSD

COC(C)OC
inactive: [1] | [2] | [3] | [4]

O=c1c(O)c(O)c1=O
inactive: [1] | [5] | [6] | [7] | [3]

Cc1ccc(N(CC2=NCCN2)c2cccc(O)c2)cc1
inactive: [5] | [6] | [7]
active: [1] 31 µM

Cc1cc(OI)c(C(C)C)cc1-c1cc(C(C)C)c(OI)cc1C
inactive: [1] | [5]

CCN(CC)CCC(=O)N1c2ccccc2Sc2ccc(C(F)(F)F)cc21
inactive: [1] | [5] | [6] | [7]

O=C(CCN1CCC(c2ccccc2)C1)c1ccc2c(c1)OCCO2 (stereo unspecified)
inactive: [1] | [5] | [6]

Nc1cccc([N+](=O)[O-])c1
inactive: [1] | [5] | [6] | [7] | [3]

O=C1CCCC(=O)C1
inactive: [1] | [5]

CN1CCN(c2c(F)cc3c(=O)c(C(=O)O)cn4c3c2OCN4C)CC1
inactive: [1] | [5] | [6]

NCCCC(=O)O
inactive: [1] | [5] | [6]

C=CC[N+]1([C@H]2C[C@H]3[C@@H]4CC[C@H]5C[C@H](O)[C@@H](N6CCOCC6)C[C@]5(C)[C@H]4CC[C@]3(C)[C@H]2OC(C)=O)CCCC1
inactive: [1] | [5] | [6] | [7]

Cc1cc(O)ccc1N
inactive: [1] | [5] | [6] | [7] | [3]

COc1ccc(-c2cc(=O)c3c(O)cc(O[C@@H]4O[C@H](CO[C@@H]5O[C@@H](C)[C@H](O)[C@@H](O)[C@H]5O)[C@@H](O)[C@H](O)[C@H]4O)cc3o2)cc1O
inactive: [1] | [2] | [3] | [4]

O=C(CN1CCNCC1)NC1CCCCC1
inactive: [1] | [5] | [6] | [7] | [3]

CC(=O)N[C@@H](Cc1ccc(O)cc1)C(=O)O
inactive: [1] | [5] | [6] | [7] | [3]

CO[C@@]1(NC(=O)C2SC(=C(C(N)=O)C(=O)O)S2)C(=O)N2C(C(=O)O)=C(CSc3nnnn3C)CS[C@@H]21 (stereo partly specified)
inactive: [1] | [5]

Cc1ccnc2ccccc12
inactive: [1] | [5]

Nc1nc(N)nc(-c2cc(Cl)ccc2Cl)n1
inactive: [1] | [5]

O=C1CC[C@@H](C(=O)N[C@H]2C[C@@H]2c2ccccc2)N1
inactive: [1] | [2] | [3] | [4]

O=S1OCCO1
inactive: [1] | [5]

CCOCCC(=O)OCC
inactive: [1] | [2] | [4]

CC(C)OC(=O)C(C(=O)OC(C)C)=C1SC=CS1
inactive: [1] | [5] | [6] | [7] | [3]

Cc1c(N=C=O)cccc1N=C=O
inactive: [1] | [5] | [6]

CNC(=O)c1ccccc1
inactive: [1] | [2] | [4]

CCC(=O)Nc1ccc(O)cc1
inactive: [1] | [2] | [4]

O=C(Nc1cccc(C2=NCCN2)c1)Nc1cccc(C2=NCCN2)c1
inactive: [1] | [5] | [6]

COCCOC(=O)CC#N
active: [8] 50 µM
inactive: [1] | [2] | [3] | [4]

CCCCOC(=O)CCS
inactive: [1] | [5] | [6] | [7] | [3]

CN1CCN(C2=Nc3ccccc3Sc3ccc(Cl)cc32)CC1
inactive: [1] | [5]

CC(C(=O)O)c1ccc(C(=O)c2cccs2)cc1 (stereo unspecified)
inactive: [1] | [5] | [6]

C=CC(C)CCC=C(C)C (stereo unspecified)
inactive: [1] | [2] | [3] | [4]

CCN(C)C(=O)Oc1cccc([C@H](C)N(C)C)c1
inactive: [1] | [5] | [6]

O=C1c2ccccc2C(=O)C1c1ccc(F)cc1
inactive: [1] | [5] | [6] | [7]

C[C@]12CC[C@@H]3c4ccc(O)cc4CC[C@H]3[C@@H]1CC[C@@H]2OP(=O)(O)O
inactive: [1] | [5] | [6]

C[C@@H](c1ncncc1F)[C@](O)(Cn1cncn1)c1ccc(F)cc1F
inactive: [1] | [2] | [3] | [4]

N[C@@H](CCC(=O)Nc1ccc([N+](=O)[O-])cc1)C(=O)O
inactive: [1] | [5] | [6]

N#CSc1ccc(N)c([N+](=O)[O-])c1
inactive: [1] | [5] | [6] | [7]

COC(=O)C(C)O (stereo unspecified)
inactive: [1] | [5] | [6] | [7]

Cc1ccccc1N1C(=O)c2cc(S(N)(=O)=O)c(Cl)cc2NC1C (stereo unspecified)
inactive: [1] | [2] | [3] | [4]

CCCCOC(=O)CC#N
inactive: [1] | [2] | [3] | [4]

CCCCCCCCCCCCCCCCI
inactive: [1] | [5] | [6] | [7] | [4]

FC(F)(F)c1cccc(Cl)c1
inactive: [1] | [5] | [6] | [7] | [3] | [4]

C[n+]1ccn(Cc2ccccc2)c1
inactive: [1] | [5] | [6] | [7] | [3] | [4]

COc1ccc(C2(C#N)CCC(C(=O)O)CC2)cc1OC1CCCC1 (stereo unspecified)
inactive: [1] | [5] | [6] | [7] | [3]

Cc1c[nH]c2ccccc12
inactive: [1] | [5] | [6] | [7] | [3] | [4]

COc1ccc(/C=C/c2cc(OC)cc(=O)o2)cc1
inactive: [1] | [5] | [6] | [7] | [4]

CCCCCCCC/C=C\CCCCCCCC(N)=O
inactive: [1] | [5] | [6] | [7] | [4]

OCl
inactive: [1] | [5] | [6] | [7] | [4]

O=C[O][Al]([O]C=O)[O]C=O
inactive: [1] | [5] | [6] | [7] | [3] | [4]
